Source: PubChem (National Center for Advancing Translational Sciences (NCATS))
HCV inh – blocks hepatitis C virus; Huh7.5.1 HCVcc-Cre infection, luciferase reporter, 44 h; Potency, µM (series often up to 41.8 µM), for inactives: top-dose activity change, negative = inhibition, hits mostly inhibitors; 340,000 compounds, 3.4% hits; AID 651820; note: potency is the fitted concentration of half-maximal effect; % is set by controls: 0 for no effect and ±100 for the full control effect
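Whole-lifecycle infectious HCVcc-Cre system; cells 1,000/well, compound then virus (~0.5 moi) added 4 h after plating, 44 h culture. Luciferase read 15 sec following 15 min substrate incubation, room temp.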
Pf growth 96h – P. falciparum growth inhibition at 96 hours; Potency, µM (top dose mostly 28.7 µM), for the others: at the top dose activity change, negative = inhibition, most hits filed as inhibitors; 320,000 compounds, 6.9% hits; P. falciparum luciferase reporter growth, 96 h; AID 504834; note: potency is the fitted concentration of half-maximal effect; % is set by controls: 0 for no effect and ±100 for the full control effect
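Two-generation exposure (96 h) targets delayed-death phenotype. Reporter parasites carrying integrated firefly luciferase, in red cells at 2% hematocrit and 0.05% parasitemia final, kept at 37 C, 5% CO2; luminescence loss indicates inhibition.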
Pf growth 48h – inhibits P. falciparum growth in the first generation, 48 h; P. falciparum luciferase growth in erythrocytes, 48 h; Potency, µM (series often up to 28.7 µM), without a hit: at the top dose activity change, negative = inhibition, most hits filed as inhibitors; 310,000 compounds, 5.9% hits; AID 504832; note: potency is the fitted concentration of half-maximal effect; % is set by controls: 0 for no effect and ±100 for the full control effect
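Firefly luciferase activity from engineered P. falciparum reports growth; inhibitors lower the luminescent signal. Cultures contained 2% hematocrit erythrocytes at 0.1% final parasitemia.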
CHX counter – counter-screen hit for Shiga toxin inhibitors, cycloheximide. cell reporter, cycloheximide protein synthesis inhibition counterscreen. max response, %. 300,000 compounds, 12% hits. AID 2314; in the data active = max response mostly above about 13%, no sharp cut-off; inactive = mostly below about 14%; note: read at 38.3 µM for the half of the compounds with a filed dose; 0% is about no effect
Shiga inhibitor – blocks Shiga toxin action in Vero cells; Vero cells, Shiga toxin protein synthesis inhibition reporter; inhibition, % at 38.7 µM; 290,000 compounds, 9.2% hits; AID 2315; in the data active = inhibition mostly above about 28%, no sharp cut-off; inactive = mostly below about 43%; note: 0% is about no effect
HCMV inh – blocks human cytomegalovirus replication | HFF cells, HCMV-luciferase reporter, 72 h; stronger effect = lower value | activity change, negative = inhibition, % at 57.5 µM | 410,000 compounds, 4.5% hits; in the data active = activity change below about -60%; inconclusive = no clear call, values can overlap the other calls; inactive = above about -39%; note: % is set by controls: 0 for no effect and ±100 for the full control effect
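Steps: HFFs plated, 16 h 37C; compounds added; HCMV-luciferase added to MOI 1 PFU/cell; 72 h 37C; OneGlo reagent, 5 min room temperature; luminescence read, normalized to controls.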
* marks the source's active call; other numbers are inactive results; u = inconclusive; x = no result shown; [ ] = another dose, or the depositor's remark. Rows were chosen to be rich in hits. Some 21% of all compounds tested hit in one or more screens of this group. Unless noted, calls come from the whole dose curve; as a rule, active = well fitted inhibition curve with a large enough effect; inconclusive = small, poorly fitted or top-dose-only effect, or another doubt; inactive = no such curve, though single readings can be large or run the other way.

SMILES	HCV inh	Pf growth 96h	Pf growth 48h	CHX counter	Shiga inhibitor	HCMV inh
CCc1ccc2c(c1)/C(=C/C(=O)c1cccs1)C(=O)N2	22µM*	47%	9%	-8	-33	-99*
CCCCn1nnc(NC(=S)NC(=O)c2cccs2)n1	-9%	u	65%	28*	115*	105
CCOc1ccc(C(C)NC(=O)Cc2ccccc2F)cc1OCC (stereo unspecified)	-4%	1.3µM*	u	1	3	21
O=C(Cn1c(=O)oc2ccccc21)Nc1ccc(Cl)cc1Cl	-1%	u	46%	8	26	6
Cc1cc(C)nc(NS(=O)(=O)c2ccc(NC(=O)Cn3c(=O)oc4ccccc43)cc2)n1	10%	6.6µM*	x	-3	-5	47
COc1ccc(NC(=O)CN2CCN(c3nc(-c4cccc(OC)c4)cs3)CC2)cc1	u	43%	8.3µM*	-2	1	-36
Cc1ccc(CNc2cc(-c3nn4c(C)nnc4s3)ccc2C)s1	u	u	12µM*	8	13	89
CSc1ccc(CCNC(=O)c2cc(C)nn2-c2ccccc2)cc1	13%	-1%	-8%	-1	-5	-29
CCOC(=O)c1sc2nc(CC(C)C)c3c(c2c1N)CCC3	4%	26%	26%	1	-8	u
COC(=O)c1ccc2nc(C)c(C)nc2c1	-11%	208%	14%	9	3	12
COc1ccc(-c2cc(C(=O)N3CCN(c4ccccc4)CC3)no2)cc1OC	-18%	x	1%	6	28	9
COc1cccc(C(C(=O)NC(C)(C)C)N(C(=O)CCC(=O)Nc2cc(C)on2)C(C)(C)C)c1OC (stereo unspecified)	-16%	-26%	u	-3	3	-31
COc1cccc(NC(=O)/C(C#N)=C\c2cn(Cc3ccc(C)cc3)c3ccccc23)c1	x	x	x	x	x	2
COc1ccc(OCc2nnc(SCC(=O)N3CCCc4ccccc43)n2-c2ccc(C)cc2)cc1	10µM*	x	12µM*	6	-18	-9
O=c1onc(-c2ccccc2Cl)n1-c1ccccc1Cl	-28%	x	x	x	x	-36
CN=C1NN=C(c2cc(C)n(-c3c(C)n(C)n(-c4ccccc4)c3=O)c2C)CS1	9%	u	u	-3	-6	2
CCOC(=O)c1c(C)n(-c2ccc(C)cc2)c2ccc(OCC(O)CNCCCO)cc12 (stereo unspecified)	u	116%	u	-8	-10	-75*
Cc1ccc(C(=O)N2CCN(S(=O)(=O)c3ccc(Br)cc3)CC2)o1	18%	u	6.6µM*	-5	-6	-2
Cc1cccc(OCCn2c(-c3ccc(Cl)cc3)nc3ccccc3c2=O)c1	x	x	x	x	x	22
COc1ccc(OC)c(S(=O)(=O)N/N=C(/C)c2c[nH]c3ccccc23)c1	1%	22%	4%	-3	28	18
O=C(OCc1nnc(-c2ccc(Br)cc2)o1)c1cncc(Br)c1	24%	29%	21%	14	12	u
COc1ccccc1C1CC(c2c(-c3ccccc3)c3cc(Cl)ccc3[nH]c2=O)=NN1S(C)(=O)=O (stereo unspecified)	u	u	12µM*	-3	14	9
O=C(c1ccc2c(c1)CCC2)N1CCN(Cc2c(F)cccc2Cl)CC1	x	x	x	x	x	-37
CCCCn1cc(S(=O)(=O)c2cc(C)ccc2C)c(=O)c2cc(F)c(F)cc21	x	x	x	x	x	-2
CCn1c(COc2cccc3cccnc23)nnc1SCC(=O)O	21%	31%	x	-5	-15	5
SMILES	HCV inh	Pf growth 96h	Pf growth 48h	CHX counter	Shiga inhibitor	HCMV inh
Cc1nc2cc(NCc3nc4ccccc4n3Cc3ccccc3)ccc2n1C	-27%	213%	99%	27*	44*	14
CC1(C)S[C@H]2C(NC(=O)[C@@H](N)c3ccc(O)cc3)C(=O)N2[C@@H]1C(=O)O (stereo partly specified)	x	12%	5%	x	x	x
OC(CN1CCCCC1)Cn1c2ccc(Cl)cc2c2cc(Cl)ccc21 (stereo unspecified)	u	u	1.9µM*	-3	3	-15
CC1(C)OC(C)(C)C(=N/O)/C1=N\N	x	x	x	x	x	-25
COC(=O)c1cc(=O)n2c(sc3ccccc32)c1C#N	0%	25%	71%	1	-4	-17
C/C(CC(=O)Nc1cc(C)ccn1)=N\NC(=O)c1ccccc1C	2%	6%	15%	26*	51*	21
